Assay results taken from PubChem BioAssay AID1159580 (chemical genetic matrix, 2015).
About 2,000 (36%) of roughly 5,500 compounds were called active. Roughly 18% stayed inconclusive and do not appear here. Cut-off read from the data, not from the text of the source: active = normalized growth mostly below about 0.91 (no sharp cut-off); inconclusive = no clear call, values can overlap the other calls; inactive = mostly above about 0.92. Some of the results follow.

Test: chemical genetic growth profiling, strain panel (AID 1159580);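 note: tested at 20 µM; growth read once vehicle control cultures reached saturation at 30 °C; 1 = growth at the plate median or of vehicle wells; lower values mean less growth of the strain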
Conditions: growth OD

Measured: normalized growth

Nc1cc(-c2ccc(Cl)cc2)nc(N)n1
inactive: S. cerevisiae deletion strains, locus YAL013W, strain DEP1, stronger effect = lower value 0.997 | S. cerevisiae deletion strains, locus YBR229C, strain ROT2, stronger effect = lower value 0.991 | S. cerevisiae deletion strains, locus YDL101C, strain DUN1, stronger effect = lower value 0.995 | S. cerevisiae deletion strains, locus YDL134C, strain PPH21, stronger effect = lower value 0.959 | S. cerevisiae deletion strains, locus YDR150W, strain NUM1, stronger effect = lower value 1.02 | S. cerevisiae deletion strains, locus YEL061C, strain CIN8, stronger effect = lower value 0.995 | S. cerevisiae deletion strains, locus YGR078C, strain PAC10, stronger effect = lower value 0.999 | S. cerevisiae deletion strains, locus YHR030C, strain SLT2, stronger effect = lower value 0.963 | S. cerevisiae deletion strains, locus YHR087W, strain rtc3, stronger effect = lower value 0.993 | S. cerevisiae deletion strains, locus YJL187C, strain SWE1, stronger effect = lower value 1 | S. cerevisiae deletion strains, locus YJR043C, strain POL32, stronger effect = lower value 0.982 | S. cerevisiae deletion strains, locus YJR075W, strain HOC1, stronger effect = lower value 0.972 | S. cerevisiae deletion strains, locus YKL190W, strain CNB1, stronger effect = lower value 0.965 | S. cerevisiae deletion strains, locus YLR039C, strain RIC1, stronger effect = lower value 0.914 | S. cerevisiae deletion strains, locus YLR058C, strain SHM2 (second series), stronger effect = lower value 0.993 | S. cerevisiae deletion strains, locus YLR085C, strain ARP6, stronger effect = lower value 1.02 | S. cerevisiae deletion strains, locus YLR262C, strain YPT6, stronger effect = lower value 0.85 | S. cerevisiae deletion strains, locus YML094W, strain GIM5, stronger effect = lower value 1.03 | S. cerevisiae deletion strains, locus YMR219W, strain ESC1, stronger effect = lower value 0.991 | S. cerevisiae deletion strains, locus YMR263W, strain SAP30, stronger effect = lower value 0.996 | S. cerevisiae deletion strains, locus YNL153C, strain GIM3, stronger effect = lower value 0.992 | S. cerevisiae deletion strains, locus YNL298W, strain CLA4 (second series), stronger effect = lower value 0.992 | S. cerevisiae deletion strains, locus YNL322C, strain KRE1, stronger effect = lower value 0.99 | S. cerevisiae deletion strains, locus YNR030W, strain Alg12, stronger effect = lower value 1 | S. cerevisiae deletion strains, locus YOL006C, strain TOP1, stronger effect = lower value 0.944 | S. cerevisiae deletion strains, locus YPL055C, strain LGE1, stronger effect = lower value 1.02 | S. cerevisiae deletion strains, locus YPL241C, strain CIN2, stronger effect = lower value 0.995 | S. cerevisiae deletion strains, locus YPR135W, strain CTF4, stronger effect = lower value 0.939 | S. cerevisiae strains, strain wild type, stronger effect = lower value 0.966
